Screening results as filed in PubChem.
DRD3 antagonist – D3 dopamine receptor (human) antagonism; D3R cells, DiscoveRx beta-arrestin luminescence, antagonist mode; hits give low values; max response, negative = inhibition, %; 360,000 tested, 2.5% active; in the data active = max response below about -50%; inconclusive = no clear call, values can overlap the other calls; also: % is scaled to controls: 0 for no effect and ±100 for the full control effect
Target sequence (P35462 whole entry, looked up): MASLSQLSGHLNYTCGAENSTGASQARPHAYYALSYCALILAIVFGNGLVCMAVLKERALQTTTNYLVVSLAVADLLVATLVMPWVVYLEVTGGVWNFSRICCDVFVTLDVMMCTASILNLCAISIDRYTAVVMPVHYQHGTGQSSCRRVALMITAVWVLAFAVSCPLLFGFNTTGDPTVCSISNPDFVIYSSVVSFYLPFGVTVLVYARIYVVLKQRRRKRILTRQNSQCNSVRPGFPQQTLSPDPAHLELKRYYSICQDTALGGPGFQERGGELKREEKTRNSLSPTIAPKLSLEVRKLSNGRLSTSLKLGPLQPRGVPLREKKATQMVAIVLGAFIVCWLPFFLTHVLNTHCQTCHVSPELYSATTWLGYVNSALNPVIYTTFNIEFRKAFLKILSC
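Cells expressing the human receptor were seeded at 1500 cells/well, incubated overnight at 37 degrees C in 5% CO2, then exposed to library compounds with dopamine controls for 90 minutes at 37 degrees C before luminescent detection.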
KB-V1 cytotox – kills drug-selected multidrug resistant KB-V1 cells; 400,000 tested, 3.4% active; KB-V1 MDR cells viability, CellTiter-Glo, 72 h; Potency, µM (titrated, usually from 46.1 µM), usual class: cytotoxic; AID 1347076; also: potency is read from the fitted curve at half-maximal effect; % is scaled to controls: 0 for no effect and ±100 for the full control effect; nearly all actives have a fitted effect of over 60% in size
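KB-V1 MDR subline cells in DMEM (phenol-red free, 10% FBS) exposed to compounds in qHTS concentration series for 72 h at 37 degrees C. Viability read by CellTiter-Glo luminescence; concentration-effect curves fitted after normalization and correction.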
KB-3-1 cytotox – kills parental KB-3-1 adenocarcinoma cells | KB-3-1 viability, CellTiter-Glo ATP luminescence, 72 h | Potency, µM (top dose mostly 46.1 µM), usual class: cytotoxic | 400,000 tested, 1.4% active | AID 1347075; also: potency is read from the fitted curve at half-maximal effect; % is scaled to controls: 0 for no effect and ±100 for the full control effect; nearly all actives have a fitted effect of over 60% in size
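Using CellTiter-Glo luminescence, growth of non-resistant KB-3-1 adenocarcinoma cells is assessed 72 h after pin-tool compound addition at 37 °C. Normalized responses across the concentration series yield fitted curves.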
D3 ag – D3 dopamine receptor (human) agonism | P35462 | D3R DiscoveRx beta-arrestin cells, luminescence, 90 min | max activation, % | 410,000 tested, 0.58% active | AID 652048; in the data active = max activation above about 30%; also: 0% is about no effect
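Agonist mode: compounds and dopamine controls were applied to plated cells for 90 min at 37 degrees C after an overnight attachment at 1500 cells/well. Luminescent read-out followed 30 - 60 minutes at room temperature with DiscoveRx detection reagent.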
SW480 rereplic – DNA re-replication induction in SW480 cells. AID 624297. SW480 DNA re-replication, Hoechst DNA content imaging, 48 h. Potency, µM (top dose mostly 46.1 µM), inactives show at the highest dose re-replication activation, most hits filed as activators. 340,000 tested, 1.8% active; also: potency is read from the fitted curve at half-maximal effect; % of control where 0% means no effect; nearly all actives have a fitted effect of over 55% in size
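Compounds, transferred as 23 nL by pin tool, were incubated with cells for 48 hr; DNA content per nucleus was then quantified by Hoechst staining and fluorescence plate imaging.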
MCF10A rerep – inducers of DNA re-replication in MCF 10A breast cells | Potency, µM (doses to about 46.1 µM), for the others: at the highest dose activity, positive = re-replication, actives largely listed as activators | MCF 10A DNA re-replication, Hoechst nuclear intensity, 48 h | 350,000 tested, 2.9% active; also: potency is read from the fitted curve at half-maximal effect; % of control where 0% means no effect; nearly all actives have a fitted effect of over 50% in size
An asterisk follows results filed as active; i = inactive; ? = inconclusive; . = no result given; [ ] = another dose, or the depositor's remark. Hits are enriched below; roughly 8.9% of the tested compounds scored in any of these assays. Unless noted, calls follow the shape of the dose curve; as a rule, active = well fitted curve in the direction sought with a large enough effect; inconclusive = small, poorly fitted or top-dose-only effect, or another doubt; inactive = no such curve, though single readings can be large; an effect the other way counts as inactive or inconclusive.

SMILES	DRD3 antagonist	KB-V1 cytotox	KB-3-1 cytotox	D3 ag	SW480 rereplic	MCF10A rerep
CCN1CCN(c2nc(SC)nc3sc4c(c23)CC(C)(C)OC4)CC1	-22	8.2µM*	i	-8	-4%	1%
Cc1ccc2c(C(=O)CCl)c(C)[nH]c2c1	-8	?	13µM*	1	?	18µM*
CCN1CCN(C(c2ccc(C)cc2)c2sc3nc(-c4ccco4)nn3c2O)CC1 (stereo not drawn)	.	i	i	-5	.	.
COc1ccc(NC(=S)N(CCCN2CCCCCC2)Cc2cccs2)cc1	8	i	i	-7	-13%	-1%
CCNS(=O)(=O)c1ccc2c(c1)NCC2	10	i	i	1	5.8µM*	-5%
C=CC1=C(C(=O)O)N2C(=O)[C@@H](NC(=O)C(N=O)c3csc(N)n3)[C@H]2SC1 (stereo partly drawn)	.	.	.	.	-1%	-5%
CCCCNC(=O)c1cnc2c(-c3ccc(OCC)c(OCC)c3)c(C)nn2c1-c1ccccc1	.	i	i	-11	.	.
CCn1c(CNc2ccc(Cl)cc2)nnc1SCC(=O)OC1CCCCC1	-29	i	i	-10	2%	13µM*
CCc1ccccc1NC(=O)Cn1nnc(-c2nc(-c3ccncc3)no2)c1N	.	.	.	7	.	.
Cc1ccc(S(=O)(=O)N2CCN(S(=O)(=O)N3CCC(C)CC3)CC2)cc1C	-2	i	i	-1	2%	18µM*
Cc1ccc(C)c(NC(=S)Nc2cccc3cnccc23)c1	-21	?	?	-13	13µM*	?
c1ccc(-c2nc(-c3ccncc3)no2)cc1	-9	i	i	2	-1%	0%
COc1ccc(NC(=O)c2cc3ccccn3n2)cc1	-20	?	i	-10	-4%	10%
CC(OC(=O)C1CC(=O)N(Cc2ccco2)C1)C(=O)Nc1cccc(C#N)c1 (stereo not drawn)	1	i	i	0	5.8µM*	-2%
CC(=O)c1ccc(NC(=O)CN(C)S(=O)(=O)c2cccc3nsnc23)cc1	.	i	i	6	.	.
CCN=c1scc(C)n1/N=C/c1cc(Br)c(O)c(Br)c1	-10	?	?	4	-3%	21µM*
Nc1c(-c2ccccc2)c(CSc2nc3ccccc3[nH]2)nn1-c1cccc(Cl)c1	28	?	23µM*	-3	?	?
CC(C)(O)CC[C@@H](O)[C@](C)(O)[C@H]1CC[C@@]2(O)C3=CC(=O)[C@@H]4C[C@@H](O)[C@@H](O)C[C@]4(C)C3CC[C@]12C (stereo partly drawn)	1	?	i	13	-15%	-1%
Cc1cccc(NC(=O)c2ccc3c(O)c(S(=O)(=O)c4ccccc4)c(=O)[nH]c3c2)c1C	.	i	i	-9	.	.
O=C(CSc1nnc(-c2ccco2)o1)NC(=O)C1COc2ccccc2O1 (stereo not drawn)	-55*	i	i	3	-5%	0%
Cc1ccc(CSCCNC(=O)c2ccc(Cl)c(S(=O)(=O)N3CCOCC3)c2)cc1	4	3.7µM*	21µM*	1	1%	7%
CCc1nnc(NC(=O)c2ccc(S(=O)(=O)N(CC)Cc3ccccc3)cc2)o1	-99*	?	?	8	23%	?
Cc1ccc(OCCC(=O)OCC(=O)NCCc2ccccc2)cc1	6	i	i	-1	-2%	?
Cc1cc(C)c(NC(=O)CC(=O)c2ccccc2)c(Cl)c1	26	?	i	-5	10%	2%
N#Cc1c(NC(=O)c2ccc(Cn3cc(Br)cn3)o2)sc2c1CCCCCC2	-15	2.6µM*	?	6	29%	?
SMILES	DRD3 antagonist	KB-V1 cytotox	KB-3-1 cytotox	D3 ag	SW480 rereplic	MCF10A rerep
CCc1cccc2c(C(=O)CN3C(=O)NC(C)(c4cccc5ccccc45)C3=O)c[nH]c12 (stereo not drawn)	?	23µM*	?	-6	20%	15µM*
Cc1cc(C)c2c(-n3cccc3)c(C(=O)NCc3cccc(F)c3)sc2n1	.	.	.	-6	.	.
CCOC(=O)C(C)Oc1cccc2c(=O)n(CC(=O)NCc3ccc(F)cc3)ccc12 (stereo not drawn)	-9	1.3µM*	1.3µM*	-14	?	?
CCOc1cc(/C=C2\COc3ccccc3C2=O)ccc1OCC(=O)N(C)C	-20	?	i	-8	15µM*	15µM*
CCN(c1ccccc1)S(=O)(=O)c1ccc(N)c(OC)c1	21	23µM*	16µM*	2	11µM*	18µM*
CCC1OC(=O)C[C@@H](O)[C@H](C)[C@@H](O[C@@H]2O[C@H](C)C[C@H](N(C)C)[C@H]2O)[C@@H](CC=O)C[C@@H](C)C(=O)/C=C/[C@]2(C)OC2C1C (stereo partly drawn)	.	.	.	-9	.	.
CN(C)S(=O)(=O)c1ccc2c(c1)N(CC(=O)N1CCN(c3ccc(F)cc3)CC1)CCS2	.	?	i	-5	.	.
COc1ccc(OC2(C)CCN(Cc3ccc(-c4ccccc4)o3)C2)cc1 (stereo not drawn)	-128*	i	i	-18	.	.
O=c1cc(CN2CCN(Cc3ccc(F)cc3)C(CCO)C2)[nH]c2ccccc12 (stereo not drawn)	-58*	?	i	-24	2%	0%
COc1ccc(CCNC(=O)c2cc(C)nc3c2c(C)nn3-c2ccc(C)cc2)cc1OC	.	i	?	8	.	.
CN(Cc1ccccc1)S(=O)(=O)c1ccc(C(=O)Nc2nnc(C3CC3)o2)cc1	-63*	?	?	-7	?	2%
Cc1cc(C(=O)CSc2nc(N)cc(=O)[nH]2)ccc1F	12	i	i	-6	7%	13µM*
Cn1nc(C(F)(F)F)c2cc(NC(=O)OCc3ccc(F)cc3)sc21	9	?	i	7	-6%	?
COc1cc2ccccc2cc1C(=O)Nc1ccc(Cl)c(-c2nc3ccccc3o2)c1	.	i	i	5	.	.
CCCC(=O)N1CCC1(C)C(=O)NS(=O)(=O)c1cccc(Cl)c1 (stereo not drawn)	0	i	i	-5	.	.
CCc1cccc(C)c1NC(=O)CCn1c(=O)c2cccn2c2ccccc21	.	.	.	0	.	.
CCOc1ccc(C(=O)c2oc3ccccc3c2NC(=O)c2cc(=O)c3ccc(C)cc3o2)cc1	.	i	i	-11	.	.
